High-throughput results: PubChem, several laboratories
D1 allo mod: allosteric modulators of human D1 dopamine receptor. 58,000 tested, 5.9% active. B-score at 10 µM. HEK293 D1, CRE-luciferase, dopamine EC30 potentiation; actives deviate in either direction;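 active = luminescence count or its row- and column-corrected plate score outside the 99.7% band of the plate's sample wells, on either side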
Target sequence (P21728 whole entry, looked up): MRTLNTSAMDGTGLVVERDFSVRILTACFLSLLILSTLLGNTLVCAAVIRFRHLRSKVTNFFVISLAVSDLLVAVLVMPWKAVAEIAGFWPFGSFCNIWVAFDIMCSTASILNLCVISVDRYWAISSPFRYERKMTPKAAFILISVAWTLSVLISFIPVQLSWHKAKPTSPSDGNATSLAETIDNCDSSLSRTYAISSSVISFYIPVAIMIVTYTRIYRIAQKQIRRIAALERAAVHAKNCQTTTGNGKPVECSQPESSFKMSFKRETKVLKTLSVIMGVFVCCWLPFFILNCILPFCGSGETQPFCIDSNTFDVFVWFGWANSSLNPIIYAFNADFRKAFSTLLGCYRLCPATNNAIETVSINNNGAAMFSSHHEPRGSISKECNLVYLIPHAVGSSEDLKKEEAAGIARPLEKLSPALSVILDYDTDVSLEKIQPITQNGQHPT
DAT uptake mod: modulates human dopamine transporter uptake under cocaine; LLC-PK1 hDAT cells, [14C]-dopamine uptake with cocaine IC80; actives deviate in either direction; B-score at 10 µM; 110,000 tested, 1.3% active; AID 449768;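 active = Z score or B-score, a plate-position-corrected score, falls beyond the plate's 99.7% confidence bounds, in either direction; inactive = both scores lie inside the 99.7% bounds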;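 note: scored against the spread of the other compound wells on the same plate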
PKA kinase inh: blocks human protein kinase A activity. P17612. PKA Kemptide phosphorylation, Kinase-Glo ATP luminescence. inhibition, % at 6 µM. 65,000 tested, 0.1% active. AID 524;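 active = inhibition above the screen-wide mean inhibition plus 3 SD, cut at about 21% in these data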
ROCK2 blocker: inhibitors of human Rho kinase 2; O75116; purified ROCK2, Kinase-Glo ATP depletion luminescence; inhibition, % at 6 µM; 60,000 tested, 0.35% active; AID 604;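 active = inhibition above the screen-wide mean inhibition plus 3 SD, cut at about 18% in these data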;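 note: plate controls were DMSO wells for no effect and Y-27632 control wells after no-enzyme background subtraction for full effect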
* = called active by the depositor; . = not tested or not shown. Many of the other results were omitted from the sample, so hits are more common in it than they were.

SMILES | D1 allo mod | DAT uptake mod | PKA kinase inh | ROCK2 blocker
COc1ccc(N2CCN(c3ccc(NC(=O)C4CCCCC4)cc3C#N)CC2)cc1 | 0.11 | 0.076 | 12 | 6
CCOc1ccc(C(=O)Nc2cccc(C)n2)cc1 | -6.5* | 1.8 | 0 | -7
COc1ccc(COc2cc(-c3cccc(OC)c3)nc3ccc(NC(=O)C(C)C)cc23)cc1 | . | 0.91 | . | .
Cc1ccc(S(=O)(=O)NCC(C)NS(=O)(=O)c2ccc(C)cc2)cc1 (stereo not given) | -0.017 | -8.2* | 10 | 6
CCOc1ccc(NC(=O)c2ccccc2CO)cc1 | -0.51 | 1.1 | 3 | 1
N#Cc1c(NC(=O)CSc2ncn[nH]2)sc2c1CCCCC2 | -4.6* | 0.3 | 3 | -1
CCn1c(CNc2ccc(F)cc2)nnc1SCC(=O)Nc1ccc(OC)cc1 | . | -0.79 | . | .
C=CCOC(=O)C1=C(C)NC(=O)NC1c1ccc(OC(=O)c2ccco2)c(OC)c1 (stereo not given) | -5.4* | 1.3 | 8 | 9
CCOC(=O)C1=NN(c2cccc(Cl)c2)C2=NC(C)=C(C(=O)OC)C(c3cccs3)N12 (stereo not given) | . | 0.58 | . | .
CCN(CC)S(=O)(=O)c1ccc(NC(=O)C(C)N(c2ccccc2)S(C)(=O)=O)cc1 (stereo not given) | . | 2.5* | . | .
CC(=O)c1cccc(NC(=O)CCS(=O)(=O)c2cccc3nsnc23)c1 | . | 2.5* | . | .
CCn1c(N2CCN(C(=S)NCCc3ccccc3)CC2)nc2ccccc21 | . | 0.63 | . | .
COc1ccc(C2CC(C(F)(F)F)n3nc(C(=O)NCc4cn(C)nc4C)c(Cl)c3N2)cc1 (stereo not given) | -0.35 | 1.2 | 11 | 6
O=C(NCc1cccc(Cl)c1)c1cnccn1 | 0.44 | -0.089 | 6 | 2
COc1ncccc1-c1nnn(-c2ccccc2)n1 | . | 0.26 | . | .
CCCCCC(=O)Nc1cccc(C2=NOC3(C2)C[C@@H](C(N)=O)N(C(=O)CC(c2ccccc2)c2ccccc2)C3)c1 (stereo not given in full) | . | 0.0099 | . | .
O=C(Nc1ccc2c(c1)OCCO2)NC1(C(F)(F)F)Oc2ccccc2O1 | -3* | -3* | -8 | -4
O=C(CSc1nnc2scc(-c3ccccc3)n12)N1CCN(Cc2ccccc2)CC1 | 1.4 | 2.1* | 10 | 4
O=S(=O)(Nc1nc2ccc(S(=O)(=O)N3CCCC3)cc2s1)c1ccc(F)cc1 | . | -2.1 | . | .
O=C(c1cccc(N2C(=O)C3CC=CCC3C2=O)c1)N1CCCCCC1 (stereo not given) | 0.2 | -8.8* | 16 | 5
CCCNC(=O)c1cccc(Cn2nc(C)c(Br)c2C)c1 | -1.7* | 0.57 | 0 | 10
Cc1cccc(-c2noc(CN(C(=O)c3ccc(Br)o3)C(C)C)n2)c1 | -0.98 | 1.8* | -3 | -5
COCCN1C(=O)N[C@@H](c2ccccc2)[C@H](C(=O)OC)[C@H]1C | . | -0.46 | . | .
CO[C@H]1O[C@@H]2O[C@@]3(C)CC[C@H]4[C@H](C)CC[C@@H]([C@H]1C)[C@@]24OO3 | . | 0.048 | . | .
COc1ccc(N(CC(=O)N2CCc3ccccc3C2)S(=O)(=O)c2c(C)nn(C)c2C)cc1 | . | 1.4 | 0 | -1
SMILES | D1 allo mod | DAT uptake mod | PKA kinase inh | ROCK2 blocker
Cc1nc(NC(=O)c2cc3c(s2)CCCCC3)sc1C(=O)N(C)C | -0.47 | 2.3* | 9 | 6
CCCCCOC(=O)CSc1nc2c(c(=O)[nH]c(=O)n2C)n1CCc1ccccc1 | -0.091 | 0.14 | 4 | -4
O=C(CCCOc1ccccc1)N1CCN(c2ccccn2)CC1 | -2.9* | 2.4 | 6 | 11
COc1cc(OC)c(OC)cc1CN1CCN(c2ccccc2OC)CC1 | -3.7* | -1.4 | -8 | -1
CC(CCc1ccco1)NC(=O)c1cc2c(-c3ccccc3F)nn(C)c2s1 (stereo not given) | 0.25 | 2.9* | 3 | 4
Cc1ccc(S(=O)(=O)Nc2ccnc3ccccc23)cc1 | . | -8* | . | .
CCOc1ccc2c(c1)C(c1ccccc1)=NNC(c1ccccc1)=N2 | . | -1.4 | . | .
O=C1CC2(CCCCC2)Oc2ccc(Cl)cc21 | . | -0.045 | . | .
CCOC(=O)N1CCN(CC(O)c2ccc3c(c2)CCN3)CC1 (stereo not given) | -3.9* | 0.028 | 0 | -7
CCCc1nc2oc3c(NCCN(C)C)ncnc3c2c2c1CCCC2 | 3.2* | -0.93 | -6 | 2
Cc1ccccc1CNc1ccc(C(CC(N)=O)NC(=O)c2ccccc2)cc1[N+](=O)[O-] (stereo not given) | . | 0.072 | . | .
O=C(Nc1ccc2c(c1)CCC2)c1cc(S(=O)(=O)N2CCN(c3ccccc3)CC2)ccc1Cl | . | 0.59 | . | .
Cc1cc2cc(C)c3nnc(SCC(=O)N4CCc5ccccc54)n3c2cc1C | . | -0.75 | . | .
Cc1ccc2c(c1)c1c3n2CCN(C(=O)Cn2c(-c4ccccc4)noc2=O)C3CCC1 (stereo not given) | 1.9 | 0.032 | -6 | 21*
